LASV entry inh: qHTS for Inhibitors of binding or entry into cells for Lassa Virus; hit rate 4.1% among 18,000; Lassa virus pseudotyped entry inhibition, cell-based qHTS; AID 720533, 2013; Potency, µM (top dose mostly 49.2 µM), without a hit: top-dose activity change, negative = inhibition, usual class: inhibitors
Marburg entry: qHTS for Inhibitors of binding or entry into cells for Marburg Virus. Marburg virus pseudotype entry/binding inhibition, cell-based. Potency, µM (series often up to 49.2 µM), inactives show at the highest dose activity change, negative = inhibition, most hits filed as inhibitors. hit rate 6.5% among 18,000
The depositor's hits bear a star; ? = inconclusive; / = not tested or not shown; ! = not active in a repeat; [ ] = remark or other dose. In the library only some 7.1% were active in any assay of this set; here they are far more common. Calls come from the whole dose curve; tested in HEK293 cells. % is set by controls: 0 for no effect and ±100 for the full control effect; potency is the fitted concentration of half-maximal effect.

SMILES	LASV entry inh	Marburg entry
CC1=C(C(=O)Nc2ccc3[nH]ncc3c2)C(c2ccc(F)cc2)NC(=O)N1 (stereo unspecified)	?	8%
CN(Cc1cnc2nc(N)nc(N)c2n1)c1ccc(C(=O)N[C@H](CCC(=O)O)C(=O)O)cc1	-12%[17.8 µM]	32µM*
N#Cc1c(NC(=O)CN2CCOCC2)sc2c1CCCC2	27%	0%
O=C(N[C@H]1CN2CCC1CC2)c1ccc(Cl)cc1	-10%	?
COc1ccc2c(c1)CCc1cnc(-n3ncc(C(=O)NCCCN4CCOCC4)c3C)nc1-2	-7%	?
C[C@@H]1CC[C@H]2C(=O)O[C@@H](Cc3ccccc3)CN2[C@@H]1c1ccc(Br)cc1	12%[8.59 µM]	7%[8.59 µM]
Cc1cccc(CNc2ncnc3ccc(-c4ccc5c(c4)OCO5)cc23)c1	-14%	2%
O=C(O)c1ccc2[nH]cc(CCCCN3CC=C(c4ccccc4)CC3)c2c1	-4%	?
CCN1C(=NCC(C)C)N[C@@H](CCc2ccccc2)[C@H](C(=O)OC)[C@H]1C	-1%[8.59 µM]	?
CN(C)CCCOc1nn(Cc2ccccc2)c2ccccc12	-22%[17.8 µM]	?
CN(C)CCOc1ccccc1Cc1ccccc1 (tested in a mixture with another compound)	-24%	?
COCC=CC1=CC2=CC(=O)C(C)(OC(=O)c3cnc4ccccc4n3)C(=O)C2=CN1CCc1c[nH]c2ccccc12 (stereo unspecified)	-11%[8.59 µM]	22%[8.59 µM]
CCCCCN=c1ccn(Cc2ccccc2)c2ccccc12	20µM*	14µM*
O=c1c(-c2ccccc2)c1-c1ccccc1	7.1µM*	14µM*
CC(=O)C[C@@H](c1ccccc1)c1c(O)c2ccccc2oc1=O	-2%	-7%
COc1cccc([C@H]2Oc3ccc(OC)cc3C(=NO[C@H](C)c3cn([C@H](CO)Cc4ccccc4)nn3)[C@H]2O)c1	8%[8.59 µM]	41%[8.59 µM]
COC(=O)C1=C(C(=O)OC)[C@@H]2N(Cc3ccccc3)c3ccccc3[C@@]23C[C@@H](CO)N(C(=O)CC(C)C)C3=N1	-1%[8.59 µM]	-38%[8.59 µM]
CC1CC2CCC(O2)C(C)C(=O)OC(C)CC2CCC(O2)C(C)C(=O)OC(C)CC2CCC(O2)C(C)C(=O)OC(C)CC2CCC(O2)C(C)C(=O)O1 (stereo unspecified)	1µM*	5µM*
C[C@@H]1O[C@@H](OC2CC(O)C3(CO)C4C(CCC3(O)C2)C2(O)CCC(C3=CC(=O)OC3)C2(C)C[C@H]4O)[C@H](O)[C@H](O)[C@H]1O (stereo partly specified)	0.18µM*	0.22µM*
CC(=O)Nc1c2sscc-2n(C)c1=O	10µM*	11µM*
O=c1cc(-c2ccc(O)cc2)oc2ccc(O)cc12	11µM*	56%
CCCCC/C=C\C/C=C\C/C=C\C/C=C\CCCCCC(=O)NCCc1ccc(O)c(O)c1	-1%	23%
CN(C)CCC=C1c2ccccc2C(C)(C)c2ccccc21	18µM*	4.5µM*
CCn1c(-c2nonc2N)nc2c(C#CC(C)(C)O)ncc(OC3CCNCC3)c21	/	4µM*
COC(=O)N[C@H](CC(C)=O)c1cccc(F)c1	21%[8.59 µM]	-7%[8.59 µM]
SMILES	LASV entry inh	Marburg entry
C1CCC(NC(=NC2C3CC4CC(C3)CC2C4)N2CCOCC2)CC1 (stereo unspecified)	?	14µM*
O=C(Nc1ccc(/C=C/c2ccc(NC(=O)c3cc(S(=O)(=O)O)c4cccnc4c3O)cc2S(=O)(=O)O)c(S(=O)(=O)O)c1)c1cc(S(=O)(=O)O)c2cccnc2c1O	3%	3.5µM*
CO[C@H]1C[C@@H]2CC[C@@H](C)[C@@](O)(O2)C(=O)C(=O)N2CCCC[C@H]2C(=O)O[C@H](C(C)C[C@H]2CC[C@@H](O)[C@H](OC)C2)CC(=O)[C@H](C)/C=C(\C)[C@@H](O)[C@@H](OC)C(=O)[C@H](C)C[C@H](C)/C=C/C=C/C=C/1C (stereo partly specified)	-21%	?
COC(=O)C1=C(C)N(Cc2ccccc2)C(=NCc2cc(OC)c(OC)c(OC)c2)NC1CCc1ccccc1 (stereo unspecified)	-19%[8.59 µM]	?
Cc1ccc(CN2C=CCCS2(=O)=O)cc1	-9%	4%
O=S1(=O)c2ccc(Br)cc2-n2nncc2CN1Cc1ccc(C(F)(F)F)cc1	20%	25%
CC(C)(C)[Si](C)(C)OCCC[C@@H]1C[C@H]2C=CCOP(=O)(O1)O2	-2%	14%
O=c1cc(-c2cccc(O)c2)oc2ccc(O)cc12	?	77%
c1ccc2nc(N3CCNCC3)ccc2c1	-10%	32µM*!
C=CCN=C1NC(c2cccc(C(F)(F)F)c2)C(C(=O)OC)=C(C)N1CC (stereo unspecified)	-27%[8.59 µM]	12%[8.59 µM]
CC1O[C@@H](OC2CC[C@@]3(C=O)C4CC[C@]5(C)C(C6=CC(=O)OC6)CC[C@@]5(O)C4CC[C@]3(O)C2)C(O)C(O)C1O (stereo partly specified)	0.25µM*	0.2µM*
N#CCCCS(=O)(=O)c1nnnn1-c1ccccc1	24%[8.59 µM]	?
COC(=O)N[C@@H](C=Cc1ccco1)[C@]1(C(=O)OC)CCCC1=O	5%[8.59 µM]	3%[8.59 µM]
CC(C(O)c1ccccc1)N(C)CCOC(c1ccccc1)c1ccccc1 (stereo unspecified)	14µM*	8.9µM*
C=CCOP1(=O)O[C@H](CC=C)C[C@H](CC=C)O1 (stereo partly specified)	38%	?
CN(C)c1ccc(C(=C2C=CC(=[N+](C)C)C=C2)c2ccccc2)cc1	2.2µM*	1.4µM*!
O=C(Nc1ccc(Cl)cc1)Nc1ccc(Cl)c(Cl)c1	13µM*	14µM*
COc1ccc(COc2cc(-c3cccc(OC)c3)nc3ccc(NC(=O)c4ccccc4)cc23)cc1	10µM*	?
CC1(C)C(=O)C=C[C@@]2(C)C1C=C[C@@]1(C)C2CC[C@@]2(C)C(c3ccoc3)OC(=O)C3OC312 (stereo partly specified)	?	7.9µM*
C[C@]12[C@H](O)CC3C(CC[C@@H]4C[C@@H](O)CC[C@]34C)[C@@]1(O)CC[C@@H]2C1=CC(=O)OC1 (stereo partly specified)	1.1µM*	?
COc1cccc(C2(CC(=O)N3CCN(c4nonc4C)CC3)CC(=O)N(C3CCCC3)C2=O)c1 (stereo unspecified)	-3%	4%
CC(C)=CCN1C(=O)[C@]2(O[C@H](COc3ccccc3)CC3=CCCC32)c2c(Br)cccc21 (stereo partly specified)	-9%[8.59 µM]	-17%[8.59 µM]
C#CCCCON=C1C[C@@H](O)[C@H](O)[C@H]2[C@@H]3C(=O)N(c4ccc(F)cc4F)C(=O)[C@@H]3CC[C@H]12	2%[8.59 µM]	-6%[8.59 µM]
CN(C)Cc1c[nH]c2ccccc12	-2%	6%
Cc1noc(C)c1-c1nc(N2CCOCC2)c2ccccc2n1	-2%	5%
SMILES	LASV entry inh	Marburg entry
O=C(O)c1ccc(OCCCOc2ccc(C(=O)O)cc2)cc1	4%	8%
CO[C@H]1[C@H](NC(=O)c2ccsc2)c2ccccc2C12CCN(Cc1cc(Cl)ccc1O)CC2	-28%	14µM*
CC(C)C(=O)N[C@@H]1CCCN1C(=O)C=Cc1ccccc1	/	-47%[8.59 µM]
O=C1NCN(c2ccccc2)C12CCN(CC1COc3ccccc3O1)CC2 (stereo unspecified)	2%	-1%
CCN(CC)CCOc1ccc(C(O)(Cc2ccc(Cl)cc2)c2ccc(C)cc2)cc1 (stereo unspecified)	25µM*	3.5µM*
C[C@@H]1CC2CCCC2[C@]2(O1)C(=O)Nc1ccccc12 (stereo partly specified)	26%[8.59 µM]	-4%[8.59 µM]
O=C(OCc1cn([C@H]2CN(C(=O)c3cccs3)[C@@H](c3ccc(Cl)cc3)C[C@H]2O)nn1)c1ccccc1	-12%	-9%
CC(=O)O[C@H]1C[C@@H](O[C@@H]2[C@H](C)O[C@H](O[C@@H]3[C@H](C)O[C@H](O[C@@H]4CC[C@@]5(C)[C@@H](CC[C@]6(C)[C@]5(C)C[C@H](O)[C@]5(C)[C@@H](C7=CC(=O)OC7)CC[C@@]56O)C4)C[C@@H]3O)C[C@@H]2O)O[C@@H](C)[C@H]1O[C@H]1O[C@@H](CO)[C@@H](O)[C@@H](O)[C@@H]1O	0.89µM*	0.89µM*
CCS(=O)(=O)c1ccc(OC)c(Nc2ncc(-c3cccc(-c4ccccc4F)c3)o2)c1	/	-74%
NS(=O)(=O)c1ccc(Nc2cc(-c3ccc(O)c(F)c3)[nH]n2)cc1	39%	-27%
CC(=O)OC1CC[C@@]2(C)C3CC[C@@]4(C)C(CC5O[C@@]6(CCC(C)CO6)C(C)C54)C3CC[C@@H]2C1 (stereo partly specified)	-7%	9%
C[C@H]1CCC/C=C/[C@@H]2C[C@H](O)C[C@H]2[C@H](O)/C=C/C(=O)O1	1.1µM*	1.1µM*

From PubChem
